Compound activity deposited in PubChem by Broad Institute.
BioA inh-1 – M. tuberculosis BioA enzyme inhibitors, primary screen, biochemical, plate reader, single point, HTS | inhibition, % at 9.99 µM | purified M. tuberculosis BioA enzyme | 360,000 tested, 0.096% active | AID 602481, 2012; in the data active means inhibition above about 40%
PrP UTR inh – inhibition of PrP 5' UTR reporter expression. 340,000 tested, 0.35% active. inhibition, % (concentration not given with the values). cell-based PrP 5' UTR mRNA reporter, plate reader; in the data active means inhibition above about 52%; further: 0 = median of the neutral control wells
TcdB inh – TcdB glycohydrolase inhibitors, primary screen, biochemical, single point, plate reader; AID 652162, 2013; inhibition, % at 9.99 µM; 350,000 tested, 0.24% active; Toxin B (Clostridioides difficile), P18177; TcdB glycohydrolase enzymatic assay; in the data active means inhibition above about 10%
Yp Topo-I inh – Yersinia pestis topoisomerase I inhibitors, primary screen, biochemical, cleavage product accumulation, plate reader, single point | AID 504884, 2011 | activity, % at 10 µM | Y. pestis Topo-I cleavage product accumulation | 360,000 tested, 0.064% active; in the data active means activity above about 50%, passing the limit was not always enough
BioA inh-2 – Mtb BioA enzyme inhibitors, dose response, biochemical, plate reader, cherry-pick samples, set 03; shares compounds with BioA inh-1; purified BioA enzyme; max activity, %; 310 tested, under 10 active; AID 651679, 2012;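 further: top concentration of the dilution series was 10 µM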
Target sequence (P9WQ81 whole entry, looked up): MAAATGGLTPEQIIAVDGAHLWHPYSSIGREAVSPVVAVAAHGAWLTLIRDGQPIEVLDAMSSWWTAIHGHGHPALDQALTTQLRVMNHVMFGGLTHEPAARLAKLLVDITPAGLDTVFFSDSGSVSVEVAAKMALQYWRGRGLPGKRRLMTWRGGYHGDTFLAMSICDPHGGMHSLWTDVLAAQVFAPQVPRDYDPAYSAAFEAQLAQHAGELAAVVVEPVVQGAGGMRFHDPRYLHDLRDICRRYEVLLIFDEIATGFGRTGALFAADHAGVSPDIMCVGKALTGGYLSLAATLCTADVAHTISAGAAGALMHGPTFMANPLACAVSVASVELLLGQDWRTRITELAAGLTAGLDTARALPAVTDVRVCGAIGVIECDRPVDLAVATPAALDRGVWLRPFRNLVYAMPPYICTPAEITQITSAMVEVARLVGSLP
HepG2 cytotox – cytotoxicity in HepG2 cells, dose response, cytotoxicity control, cell-based, plate reader, cherry-pick, two tests; shares compounds with BioA inh-1; max activity, %; 310 tested, under 10 active
NIH3T3 tox 5 – cytotoxicity in NIH3T3 fibroblasts, dose response, cytotoxicity control, cell-based, plate reader, cherry-pick, two tests | shares compounds with BioA inh-1 | AID 651900, 2012 | activity change, negative = cytotoxicity, % at 26 µM | 310 tested, under 10 active
* = called active by the depositor; i = inactive; . = no result shown; [ ] = dose if it differs, or a comment. Most compounds without a hit are left out; they make up all but 0.57% or so of the library. Unless noted, how the calls were made is not given here.

SMILES	BioA inh-1	PrP UTR inh	TcdB inh	Yp Topo-I inh	BioA inh-2	HepG2 cytotox	NIH3T3 tox 5
CO[C@H]1CN(C)C(=O)c2ccc(NC(C)=O)cc2OC[C@@H](C)N(CCC(F)(F)F)C[C@@H]1C	2	.	0	.	.	.	.
O=C(Cc1ccc(Cl)cc1)NNc1c(F)c(F)cc(F)c1F	.	-17	1	-3	.	.	.
O=C1Nc2ccccc2SC1=Cc1ccccc1	-2	.	1	12	.	.	.
Cc1nc2nc(SCC(=O)NCc3ccco3)nn2c(C)c1Cc1c(F)cccc1Cl	48*	-21	.	21	3	22	-1
Cc1noc(C)c1S(=O)(=O)N(C)C[C@@H]1Oc2ccc(NS(=O)(=O)c3cn(C)cn3)cc2CC(=O)N([C@H](C)CO)C[C@H]1C	4	.	0	.	.	.	.
Cc1ccccc1-n1c(SCC(=O)N(C)C2CCS(=O)(=O)C2)nc2ccccc2c1=O (stereo unspecified)	60*	-13	0	-11	-3	18	0
O=C(C[C@@H]1C[C@@H]2c3cc(NC(=O)c4cccnc4)ccc3O[C@@H]2[C@@H](CO)O1)NCc1cccc(F)c1	51*	.	-1	.	-8	i	1[23.5 µM]
COc1cc(-c2cc(-c3ccccc3)nc(SCC(=O)Nc3nccs3)c2C#N)cc(OC)c1OC	-1	-10	.	2	.	.	.
CC1Cc2nc(SCC(=O)N3CCOCC3)n(-c3ccccc3)c(=O)c2S1 (stereo unspecified)	63*	-11	-1	0	-7	-8	-2
Cc1nc2nc(SCC(=O)N3CCOCC3)nn2c(C)c1Cc1ccccc1	111*	-4	.	2	-4	-7	-6
CO[C@@H]1CN(C)C(=O)c2cc(NC(C)=O)ccc2OC[C@@H](C)N(C(=O)CC2CC2)C[C@H]1C	1	.	0	.	.	.	.
COc1ccc(NC(=O)Nc2ccc3c(c2)C(=O)N([C@H](C)CO)C[C@@H](C)[C@@H](CN(C)C(=O)Nc2ccc(C(F)(F)F)cc2)O3)cc1	0	.	-2	.	.	.	.
Cc1ccc(Cc2c(C)nc3nc(SCC(=O)NCc4ccco4)nn3c2C)cc1	50*	-25	.	17	-6	12	0
C[C@@H]1CN([C@H](C)CO)C(=O)c2cc(C#CCN(C)C)cnc2O[C@@H]1CN(C)C(=O)c1cnccn1	0	.	1	.	.	.	.
O=C(N[C@H]1CC[C@@H](CCn2cc(-c3cccnc3)nn2)O[C@H]1CO)c1ccccc1F	47*	.	0	.	3	i	2
O=C(CSc1nc2c(c(=O)n1-c1ccccc1)SCC2)N1CCOCC1	88*	1	2	-9	5	16	2
Cn1cnc(CCNC(=O)C[C@H]2CC[C@H]3[C@@H](COC[C@H](O)CN3C(=O)Nc3ccc(F)cc3)O2)c1	0	.	0	.	.	.	.
Oc1cc(O)cc(-c2cc3ccc(O)cc3o2)c1	3	2	1	-21	.	.	.
Cc1ccccc1-c1cnc2c(c1)C(=O)N([C@@H](C)CO)C[C@@H](C)[C@H](CN(C)C(=O)c1cccnc1)O2	1	.	1	.	.	.	.
CNC(=O)C[C@H]1CC[C@@H]2[C@H](COC[C@@H](O)CN2C(=O)Nc2cccc(OC)c2)O1	77*	.	0	.	5	i	-6
O=C(c1ccc(S(=O)(=O)Nc2ccccc2F)cc1)N1CCN(c2ccccc2O)CC1	67*	4	-1	-6	-6	16	-5
Cn1cnnc1SCC(=O)c1cc2ccccc2o1	.	-33	0	-2	.	.	.
Cc1cccc(N=C2NC(=O)CS2)c1	3	-23	.	5	.	.	.
CN1/C(=C\C=O)C(C)(C)c2ccccc21	.	-14	0	4	.	.	.
COC(=O)C1=C(C(=O)OC)SC2(S1)C(C(=O)OC)=C(C(=O)OC)SC1=C2c2cc(C)cc(C)c2NC1(C)C	-1	-14	.	6	.	.	.
SMILES	BioA inh-1	PrP UTR inh	TcdB inh	Yp Topo-I inh	BioA inh-2	HepG2 cytotox	NIH3T3 tox 5
O=C(N[C@H]1CC[C@@H](CCn2cc(-c3ccccn3)nn2)O[C@@H]1CO)c1ccc(F)cc1	3	.	-1	.	.	.	.
Cc1cc(C)n(-c2ccc(C(=O)Nc3ccc4c(c3)OCO4)cc2)n1	44*	-63	.	11	-8	-8	3
CCC(=O)N1[C@@H]2c3ccc(-c4ccccc4)c(=O)n3C[C@H]1[C@H](CO)[C@H]2C(=O)N(C)C	0	.	0	.	.	.	.
CC1(C(=O)NCc2ccccc2)Cc2c(-c3cccc(C(N)=O)c3)ccnc2O1 (stereo unspecified)	12	.	2	4	.	.	.
N#Cc1cnn(-c2ccccc2)c1NC(=O)CN1CCOCC1	-3	.	2	-6	.	.	.
C[C@@H]1CN([C@@H](C)CO)C(=O)Cc2cc(NS(C)(=O)=O)ccc2O[C@@H]1CN(C)S(=O)(=O)c1ccc(Cl)cc1	1	.	-1	.	.	.	.
COc1ccccc1S(=O)(=O)N1CC[C@@H]2[C@H](CO)Nc3ccc(-c4ccccc4)cc3[C@@H]21	43*	.	0	.	5	i	-4[23.5 µM]
O=C(Nc1cccnc1)C1CCN(S(=O)(=O)c2ccc(Cl)cc2)CC1	85*	-10	1	-3	-9	-13	-2
CN(C(=O)CSc1nc2ccccc2c(=O)n1-c1ccccc1Cl)C1CCS(=O)(=O)C1 (stereo unspecified)	50*	-13	2	15	10	-8	1
CC(=O)c1ccc(C(=O)N2CCCC(Nc3ccccc3)C2)s1 (stereo unspecified)	64*	-25	1	2	-8	24	-1
COC(=O)C1CCN(C(c2ccc(OC)c(OC)c2)c2sc3nc(C)nn3c2O)CC1 (stereo unspecified)	45*	-12	-1	-4	-8	14	-7
COc1ccc(/C=C/C(=O)N(C)CC(=O)Nc2cccc(F)c2)cc1S(=O)(=O)N1CCCCC1	1	-15	1	10	.	.	.
COc1ccc(S(=O)(=O)N(C)C[C@@H]2Oc3c(NC(=O)CCCCCC(=O)Nc4ccccc4N)cccc3C(=O)N([C@H](C)CO)C[C@H]2C)cc1	.	.	-1	.	.	.	.
Cn1cccc1/C=N/n1c(-c2ccco2)n[nH]c1=S	.	-12	.	4	.	.	.
C[C@H]1CN([C@@H](C)CO)C(=O)c2cccc(NS(=O)(=O)c3ccccc3)c2O[C@H]1CN(C)C(=O)Nc1ccc(C(F)(F)F)cc1	2	.	0	.	.	.	.
CC(=O)c1ccc(C(=O)NC2CCCN(Cc3ccccc3F)C2)s1 (stereo unspecified)	46*	-4	0	-1	-7	-9	5
COC(=O)C[C@H]1CC[C@@H]2[C@H](COC[C@@H](O)CN2C(=O)Nc2cccc(F)c2)O1	42*	.	1	.	-7	i	-5
COc1ccc(-c2nc3ccc(Cl)cn3c2Cc2ccccc2)cc1OC	70*	.	2	.	-9	-13	-7
